For assay [1], the target named is Albumin (Bos taurus) (UniProt P02769). In words: compounds binding labelled BSA control protein – biochemical, small-molecule microarray, Alexa647 label, 635/667 nm fluorescence, artefact control for SMM control protein annotation, profiling panel (AID 1118).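 Also: score merges 667 nm emission intensity and signal-to-noise per printed compound spot.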 Particulars: BSA-A647 binding, fluorescence 635 nm, higher = more signal.
A short description of assay [2]: probe aXIP binding to arrayed compounds – biochemical, NeuroSMM set, 635/667 nm fluorescence, primary screen (AID 1119).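 Also: probe is the protein aXip251-270 applied at 1 µg/mL to compound-printed slides; binding of probe to printed compounds measured as 667 nm fluorescence plus signal to noise.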 To be noted: small-molecule microarray, higher = more signal, called active from +8 up or from −8 down.
A short description of assay [3]: probe aNOTCH3 binding on compound microarray – biochemical, small-molecule microarray, 635/667 nm fluorescence, primary screen (AID 1120).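 Also: probe is a biotin-tagged antibody raised against NOTCH3 rather than NOTCH3 protein; score merges spot fluorescence near 667 nm with spot signal to noise.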 To be noted: higher = more signal.
The nature of assay [4]: probe aNOTCH2 binding on compound microarray – biochemical, small-molecule microarray, 635/667 nm fluorescence, primary screen (AID 1121).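 Also: score merges feature fluorescence read at 667 nm with its signal to noise.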 Particulars: higher = more signal.
Assay [5] addresses Carbonic anhydrase 2 (Homo sapiens) (UniProt P00918). The assay is described as follows: compounds binding carbonic anhydrase 2 – biochemical, small-molecule microarray, Alexa647-labelled CAII, profiling panel (AID 1122). Particulars: CAII-A647 binding fluorescence, higher = more signal.
Assay [6] is described as follows: COS7 lysate on small-molecule microarray, probe aHis, 635 nm (AID 1123).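 Also: z-score combines 667nm fluorescence intensity with signal-to-noise per printed compound spot.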 To be noted: COS7 cell lysate, fluorescence, higher = more signal.
Assay [7] is described as follows: probe aLAP1 signal on lysate-treated microarray – cell lysate, small-molecule microarray, COS7 lysate, primary screen (AID 1124).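 Also: lysate comes from COS7 cells expressing LAP1 and is applied at 0.3 µg/mL; score merges spot fluorescence near 667 nm with signal-to-noise over triplicate slides.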 To be noted: probe aLAP1, fluorescence, higher = more signal.
Assay [8] concerns Sam68 (KHDRBS1). In words: compounds binding KHDRBS1 protein – biochemical, small-molecule microarray, 635 nm fluorescence, primary screen (AID 1125).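 Also: score merges 667 nm channel intensity with signal to noise over triplicate slides.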 Particulars: higher = more signal.
The test system of assay [9] is Chordin-like protein 2 (CHRDL2). The assay is described as follows: compounds binding chordin-like 2 – biochemical, small-molecule microarray, 635 nm fluorescence, primary screen (AID 1126).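 Also: printed compound slides probed with Chrdl2 protein at 4 µg/mL for 1 h at 4 C; score merges 667 nm emission intensity with signal to noise over three replicate slides.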 To be noted: fluorescence 635 nm, higher = more signal.
Assay [10] addresses Concanavalin-A (Canavalia ensiformis) (UniProt P02866). The assay is described as follows: compounds binding concanavalin A lectin – biochemical, small-molecule microarray, Alexa647 label, 635 nm, artefact control for SMM control protein annotation, primary screen (AID 1127).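 Also: z combines 667 nm emission intensity with signal-to-noise across three replicate slides.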 To be noted: ConA-A647 binding fluorescence, higher = more signal.
Assay [11] in a line: compounds binding Alexa647 anti-His antibody – biochemical, small-molecule microarray, 635 nm fluorescence, artefact control for SMM control protein annotation, primary screen (AID 1128).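 Also: score merges feature fluorescence with signal-to-noise for each printed compound spot.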 Particulars: higher = more signal.
Assay [12] deals with Human papillomavirus type 1a E7 protein (residues 1-88). In words: HPV1a E7 small-molecule binders, primary screen, biochemical, small-molecule microarray, residues 1-88, 635 nm (AID 1129). Particulars: small-molecule microarray binding, fluorescence 635 nm; higher = more signal.
The target in assay [13] is Focal adhesion kinase 1 (Homo sapiens) (UniProt Q05397). The assay is described as follows: PTK2 protein binding on printed compound slides – biochemical, small-molecule microarray, 635/667 nm fluorescence, BSA, DTT, primary screen (AID 1130).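 Also: composite of spot emission at 667 nm and signal to noise over triplicate slides.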 Particulars: 635 nm fluorescence, higher = more signal.
Assay [14] concerns Fibrinogen (Alexa647-labelled). The assay is described as follows: Alexa647-fibrinogen binding to printed small molecules – biochemical, small-molecule microarray, 635/667 nm fluorescence, artefact control for SMM control-protein annotation, profiling panel (AID 1131).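 Also: z-score merges 667 nm fluorescence with per-spot signal-to-noise over triplicate slides.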 Particulars: fibrinogen-A647 binding fluorescence, higher = more signal.
The target in assay [15] is Follistatin (Homo sapiens) (UniProt P19883). In words: FST protein binding to printed compounds – biochemical, small-molecule microarray, 635/667 nm fluorescence, primary screen (AID 1132). Particulars: 635 nm fluorescence, higher = more signal.
In assay [16] the target is Fibroblast growth factor 2 (Homo sapiens) (UniProt P09038). The assay is described as follows: basic fibroblast growth factor binding to printed compounds – biochemical, small-molecule microarray, 635/667 nm fluorescence, primary screen (AID 1133). To be noted: FGF2, fluorescence 635/667, higher = more signal.
A short description of assay [17]: JC-1 mitochondrial potential readout, lung cancer cells – cell-based, A549, JC-1 fluorescence, basal, 24 h, 100 nL, profiling panel (AID 1138).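 Also: A549 lung adenocarcinoma cells under basal conditions with no added stimulus; test concentration not given here.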 Particulars: higher = more signal.
For assay [18], the system named is Lefty1. The assay is described as follows: Lefty1 protein binding to printed compounds – biochemical, small-molecule microarray, 635/667 nm fluorescence, primary screen (AID 1139). To be noted: fluorescence 635/667, higher = more signal.
Assay [19] concerns wheat germ agglutinin (Triticum aestivum), Alexa647-labelled. The assay is described as follows: Alexa647-WGA lectin binding to printed small molecules – biochemical, small-molecule microarray, 635/667 nm fluorescence, artefact control for SMM control-protein annotation, profiling panel (AID 1140).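 Also: score merges 667 nm feature emission with signal to noise over triplicate slides.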 Particulars: WGA-A647 binding, 635 nm fluorescence, higher = more signal.
Assay [20] has as its target Luciferin 4-monooxygenase (Photinus pyralis) (UniProt P08659). In words: inhibition of purified Photinus pyralis luciferase – biochemical, luminescence, purified enzyme, 2006 set, primary screen (AID 1141).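 Also: cell-free assay with purified firefly luciferase at 100 ng per well in PBS; test concentration not given here.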 To be noted: purified firefly luciferase, SteadyGlo luminescence, 30 min; higher = more signal, called active from +8 up or from −8 down.

Active and inactive are the calls of the source.

Focal adhesion kinase 1 (Homo sapiens), sequence (Q05397 whole entry, looked up): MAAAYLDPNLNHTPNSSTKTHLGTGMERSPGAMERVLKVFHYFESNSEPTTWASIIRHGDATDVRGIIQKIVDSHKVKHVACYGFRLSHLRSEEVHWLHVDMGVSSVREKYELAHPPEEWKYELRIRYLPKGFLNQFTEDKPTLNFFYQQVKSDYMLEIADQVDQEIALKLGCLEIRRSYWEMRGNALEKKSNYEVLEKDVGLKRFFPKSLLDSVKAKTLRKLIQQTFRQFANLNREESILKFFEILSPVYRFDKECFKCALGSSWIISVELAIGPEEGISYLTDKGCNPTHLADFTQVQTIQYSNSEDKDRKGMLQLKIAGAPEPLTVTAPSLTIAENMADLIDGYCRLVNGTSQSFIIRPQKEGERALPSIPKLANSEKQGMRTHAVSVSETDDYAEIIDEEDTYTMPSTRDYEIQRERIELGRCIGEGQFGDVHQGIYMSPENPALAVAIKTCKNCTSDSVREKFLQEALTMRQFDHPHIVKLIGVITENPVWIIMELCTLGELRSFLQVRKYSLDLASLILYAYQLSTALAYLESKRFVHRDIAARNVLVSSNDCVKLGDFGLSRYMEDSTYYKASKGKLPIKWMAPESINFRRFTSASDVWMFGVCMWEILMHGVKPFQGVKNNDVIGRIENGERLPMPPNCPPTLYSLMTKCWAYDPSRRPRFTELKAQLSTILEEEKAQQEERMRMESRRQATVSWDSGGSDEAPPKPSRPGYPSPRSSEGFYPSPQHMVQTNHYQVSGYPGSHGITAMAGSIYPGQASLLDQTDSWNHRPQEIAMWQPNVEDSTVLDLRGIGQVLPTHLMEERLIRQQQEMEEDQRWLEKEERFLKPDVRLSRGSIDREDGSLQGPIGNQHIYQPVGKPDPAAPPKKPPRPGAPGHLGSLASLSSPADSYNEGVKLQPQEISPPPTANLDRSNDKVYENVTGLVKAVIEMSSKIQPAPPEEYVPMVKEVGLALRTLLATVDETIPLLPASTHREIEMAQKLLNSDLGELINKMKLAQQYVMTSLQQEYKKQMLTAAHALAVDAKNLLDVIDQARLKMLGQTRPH
Luciferin 4-monooxygenase (Photinus pyralis), sequence (P08659 whole entry, looked up): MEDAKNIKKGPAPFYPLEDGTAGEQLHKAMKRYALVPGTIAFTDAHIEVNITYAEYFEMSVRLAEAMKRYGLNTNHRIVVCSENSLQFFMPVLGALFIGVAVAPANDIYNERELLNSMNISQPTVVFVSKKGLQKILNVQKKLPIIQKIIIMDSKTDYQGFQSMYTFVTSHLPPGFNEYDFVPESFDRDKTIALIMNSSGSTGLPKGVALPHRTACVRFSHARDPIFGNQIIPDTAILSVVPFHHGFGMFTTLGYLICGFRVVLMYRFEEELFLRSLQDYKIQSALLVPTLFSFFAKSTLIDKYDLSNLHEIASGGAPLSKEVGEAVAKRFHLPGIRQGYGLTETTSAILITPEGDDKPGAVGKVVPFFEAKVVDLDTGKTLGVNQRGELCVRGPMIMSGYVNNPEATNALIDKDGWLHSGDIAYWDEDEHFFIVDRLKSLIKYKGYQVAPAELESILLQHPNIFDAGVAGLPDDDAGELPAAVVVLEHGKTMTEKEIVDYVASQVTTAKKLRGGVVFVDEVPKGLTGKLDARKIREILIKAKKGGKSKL
Albumin (Bos taurus), sequence (P02769 whole entry, looked up): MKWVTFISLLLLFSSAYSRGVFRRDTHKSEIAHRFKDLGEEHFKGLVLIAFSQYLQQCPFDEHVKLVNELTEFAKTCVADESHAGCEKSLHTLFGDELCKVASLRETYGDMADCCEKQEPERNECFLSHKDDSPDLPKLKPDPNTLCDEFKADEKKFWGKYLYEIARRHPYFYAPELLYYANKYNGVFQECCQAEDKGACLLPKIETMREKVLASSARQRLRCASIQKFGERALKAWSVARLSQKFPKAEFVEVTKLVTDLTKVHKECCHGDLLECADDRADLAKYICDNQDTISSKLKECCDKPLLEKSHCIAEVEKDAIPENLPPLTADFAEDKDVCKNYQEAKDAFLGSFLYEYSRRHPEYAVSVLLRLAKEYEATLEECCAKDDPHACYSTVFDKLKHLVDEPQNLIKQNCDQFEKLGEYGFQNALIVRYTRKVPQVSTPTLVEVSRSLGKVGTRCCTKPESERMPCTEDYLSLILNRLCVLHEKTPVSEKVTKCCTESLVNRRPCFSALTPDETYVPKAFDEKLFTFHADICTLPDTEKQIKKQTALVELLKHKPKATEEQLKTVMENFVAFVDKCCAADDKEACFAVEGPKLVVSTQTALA
Fibroblast growth factor 2 (Homo sapiens), sequence (P09038 whole entry, looked up): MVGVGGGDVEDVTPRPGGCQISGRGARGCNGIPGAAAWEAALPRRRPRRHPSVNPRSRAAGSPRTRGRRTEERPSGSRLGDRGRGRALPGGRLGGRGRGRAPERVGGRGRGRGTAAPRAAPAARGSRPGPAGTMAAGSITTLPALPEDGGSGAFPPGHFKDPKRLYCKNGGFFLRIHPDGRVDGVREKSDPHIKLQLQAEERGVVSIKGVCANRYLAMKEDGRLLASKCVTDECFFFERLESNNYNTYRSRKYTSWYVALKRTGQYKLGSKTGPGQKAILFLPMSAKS
Concanavalin-A (Canavalia ensiformis), sequence (P02866 whole entry, looked up): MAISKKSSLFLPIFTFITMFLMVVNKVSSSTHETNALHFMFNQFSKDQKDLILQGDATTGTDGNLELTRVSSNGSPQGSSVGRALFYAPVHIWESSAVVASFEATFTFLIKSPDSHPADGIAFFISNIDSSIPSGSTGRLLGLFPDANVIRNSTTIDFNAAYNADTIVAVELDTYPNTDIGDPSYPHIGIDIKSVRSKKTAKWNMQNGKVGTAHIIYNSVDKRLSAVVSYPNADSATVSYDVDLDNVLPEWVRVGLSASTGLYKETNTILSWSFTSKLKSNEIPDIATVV
Follistatin (Homo sapiens), sequence (P19883 whole entry, looked up): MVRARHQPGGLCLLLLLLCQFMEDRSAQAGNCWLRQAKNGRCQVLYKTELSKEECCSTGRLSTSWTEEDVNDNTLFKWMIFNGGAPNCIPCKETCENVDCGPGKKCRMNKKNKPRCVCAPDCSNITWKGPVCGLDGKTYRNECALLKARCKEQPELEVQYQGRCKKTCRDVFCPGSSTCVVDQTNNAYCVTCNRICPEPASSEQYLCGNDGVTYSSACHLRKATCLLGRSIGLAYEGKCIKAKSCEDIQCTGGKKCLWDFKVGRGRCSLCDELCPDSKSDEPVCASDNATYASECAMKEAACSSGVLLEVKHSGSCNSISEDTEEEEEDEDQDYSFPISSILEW

As for `CN1C(=O)C2C(C3CC3)C=C3CN(Cc4cccc(Cl)c4)[C@@H]([C@@H](O)Cc4ccccc4)C3C2C1=O` (stereo not given in full), the composite z-score was 0.363 in [1]; 0.147 in [3]; -0.104 in [4]; 0.225 in assay [5]; 1.17 in assay [6]; -0.0531 in assay [7]. Besides, the composite z-score in assay [8] is 1.3; in [9], 0.231; in assay [10], 1.06; in assay [11] it was 0.162; in [12], 1.18; in assay [13], 1.09. The composite z-score amounted to 0.862 in [14]; 0.662 in assay [15]; 0.845 in [16]; 1.45 in [18]; 0.344 in [19]. Also, the composite Z-score in [2] was 0.996 (inactive). For the same compound, the z-score in [17] is 1.35; in assay [20], -0.785 (inactive).
For the compound `NC(=O)N1C(=O)C2C(C1=O)C1C=C(CCCO)C2C(c2ccc(CN3CCCC3)cc2)N1Cc1cc2c(cc1Br)OCO2` (stereo not given), the composite z-score was -0.939 in assay [1]; -0.323 in assay [3]; -0.117 in [4]; 0.339 in [5]; 0.344 in assay [6]; 0.117 in [7]. Further, the composite z-score in assay [8] is -0.312; in assay [9], 0.192; in assay [10], -0.129; in [11] it was 0.197; in assay [12] it was -0.445; in assay [13] it was -0.214. Also, the composite z-score in [14] is -0.713; in assay [15], 0.583; in assay [16] it was 1.2; in [18] it was 0.117; in assay [19] it was -0.419. Besides, in [2], the composite Z-score is -0.328 (inactive). In addition, the z-score in [17] is -0.193; in assay [20], 0.542 (inactive).
On to `COc1ccc([Si](C)(C)[C@@H]2[C@@H](CC(=O)N3Cc4ccccc4C[C@H]3CO)O[C@]3(C(=O)N(Cc4cccc(N5CCOC5=O)c4)c4ccccc43)[C@H]2C)cc1`, for which the composite z-score in [1] was -0.699; in assay [3], 0.0016; in assay [4], -0.117; in assay [5], 0.038; in [6], 0.479; in assay [7], 0.333. Moreover, the composite z-score is 1.1 in assay [8]; 1.32 in assay [9]; 0.844 in assay [10]; 1.23 in [11]; 0.402 in assay [12]; 0.0975 in assay [13]. The composite z-score was 0.0735 in assay [14]; 1.41 in assay [15]; 1.4 in assay [16]; 1.54 in assay [18]; -0.244 in assay [19]. Also, the composite Z-score in assay [2] was 0.844 (inactive). The figures for the z-score in assay [17] and in [20] were -0.661 and 0.274 (inactive), respectively.
Turning to `NC(=O)N1C(=O)C2C(C1=O)C1C=C(CCCO)C2C(c2ccc(CN3CCCC3)cc2)N1Cc1sc2ccccc2c1Cl` (stereo not given), the composite z-score was 0.492 in assay [1]; 0.124 in assay [3]; -0.258 in [4]; 0.832 in assay [5]; 0.712 in assay [6]; 0.242 in assay [7]. The composite z-score in assay [8] was -0.0045; in assay [9], -0.352; in assay [10] it was 0.271; in assay [11] it was 0.17; in [12], 0.1; in assay [13], 0.39. For the same compound, the composite z-score is -0.109 in assay [14]; 0.301 in assay [15]; -0.145 in assay [16]; -0.131 in assay [18]; 0.394 in assay [19]. Also, the composite Z-score in assay [2] was -1.02 (inactive). Also, the z-score was 0.947 in [17] and -0.286 (inactive) in assay [20].
Turning to `CCCC#C[Si](O[C@H](CC)c1cn(Cc2ccccc2)nn1)(C(C)C)C(C)C`, the composite z-score in assay [1] is 0.603; in assay [3], 0.151; in assay [4], 0.0263; in assay [5] it was 0.365; in assay [6], 0.855; in assay [7] it was -0.193. Besides, the composite z-score in assay [8] is 0.793; in [9] it was 0.379; in assay [10], 0.572; in assay [11] it was 0.738; in [12] it was 0.209; in [13] it was 0.0116. The composite z-score in assay [14] was 0.903; in assay [15], 1.01; in assay [16], 0.525; in [18] it was 0.828; in assay [19], 0.143. Also, in assay [2], the composite Z-score is 0.244 (inactive). The z-score in assay [17] is -0.0817; in assay [20] it was -0.403 (inactive).
On to `COC(=O)C(CC#Cc1ccc2c(c1)[C@]1(C(=O)N2)[C@H](c2ccc(OCCO)cc2)N2[C@H](c3ccccc3)[C@H](c3ccccc3)OC(=O)[C@H]2[C@@H]1C(=O)N1CCCCCCC1)C(=O)OC`, for which the composite z-score in [1] was 0.576; in assay [3], 1.75; in [4], 0.967; in [5], 0.933; in assay [6], 3.5; in assay [7], 1.65. For the same compound, the composite z-score amounted to 1.3 in [8]; 1.52 in assay [9]; 1.21 in assay [10]; 2.65 in [11]; 1.17 in [12]; 2.67 in [13]. Further, the composite z-score in [14] worked out at 0.68; in [15], 1.45; in [16], 0.724; in assay [18] it was 1.24; in assay [19], 1.46. For the same compound, the composite Z-score in [2] was 4.71 (inactive). Moreover, the z-score in assay [17] was -1.39; in assay [20], -0.596 (inactive).
Consider `COc1ccc([Si](C)(C)[C@@H]2[C@@H](CC(=O)N3CCC[C@H]3CO)O[C@]3(C(=O)N(Cc4cccc(N5CCCCC5=O)c4)c4ccccc43)[C@H]2C)cc1`, for which the composite z-score is -0.101 in assay [1]; -0.0098 in assay [3]; -0.127 in assay [4]; 0.583 in assay [5]; 1.97 in assay [6]; 0.433 in [7]. Moreover, the composite z-score in assay [8] is 1.07; in assay [9], 0.781; in assay [10], 1.11; in assay [11] it was 2.54; in assay [12], 1.03; in [13], 0.0576. In addition, the composite z-score worked out at 0.641 in [14]; 0.767 in [15]; 0.473 in [16]; 1.23 in assay [18]; 0.307 in [19]. Further, in [2], the composite Z-score is 1.39 (inactive). Moreover, the z-score in [17] was 0.218; in assay [20], -1.86 (inactive).
With `CC1CC/C=C\[C@H]2OC34C=CCN(CCN5CCOCC5)C(=O)[C@H]3N(CCCO)C(=O)[C@@H]4C2C(=O)O1` (stereo not given in full), the composite z-score in assay [1] is -1.3; in [3] it was -0.068; in assay [4] it was -0.164; in assay [5], 0.91; in assay [6] it was -0.531; in assay [7], 0.305. Moreover, the composite z-score was 0.0414 in assay [8]; -0.727 in assay [9]; -0.187 in assay [10]; 0.549 in assay [11]; -1.13 in [12]; -0.381 in [13]. Further, the composite z-score in assay [14] is -1.22; in [15] it was -0.298; in [16], -0.311; in assay [18], -0.265; in assay [19], -0.133. The composite Z-score in assay [2] was 0.0485 (inactive). Besides, the z-score was -0.296 in assay [17] and 0.201 (inactive) in [20].
As for `CCOC(=O)C[C@H]1[C@H](OC(=O)Cc2ccc3c(c2)OCO3)[C@@H](NC(=O)Cc2ccc(OC)cc2)c2cc(OCCCO)ccc2N1C(=O)Cc1ccc(OC)cc1`, the composite z-score in [1] is 0.635; in assay [3], -0.143; in assay [4], -0.172; in [5], 0.263; in assay [6], 0.428; in assay [7] it was 0.0995. Also, the composite z-score in assay [8] is 0.323; in [9], -0.0366; in [10], -0.117; in assay [11], 0.247; in assay [12] it was 0.173; in assay [13], -0.113. Besides, the composite z-score in [14] is 0.239; in assay [15], -0.147; in assay [16], -0.0689; in assay [18] it was 0.0681; in [19], -0.002. The composite Z-score in assay [2] is 0.472 (inactive). Besides, the figures for the z-score in [17] and in [20] were 1.39 and -0.127 (inactive), respectively.

(Values after PubChem BioAssay.)
